# The entries come from a sample that favours hits as a whole.
# DT40 TDP1 no CPT – qHTS for Inhibitors of human tyrosyl-DNA phosphodiesterase 1 (TDP1): qHTS in cells in absence of CPT | DT40 Tdp1-/- hTDP1 cells, no CPT, ATP luminescence, 48 h | Potency, µM (doses to about 46.2 µM), without a hit: at the top dose activity change, negative = growth inhibition, most hits filed as inhibitors | 420,000 compounds, 15% hits; note: potency is the fitted concentration of half-maximal effect; nearly all actives have a fitted effect of over 55% in size
#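 Camptothecin absent (DMSO only). Human TDP1-complemented DT40 knockout cells, 400 cells/well, 37 °C for minimum 48 hr; ATP measured via CellTiter-Glo, 30 min dark incubation, luminescence.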
# HT1080 IDH1KD tx – qHTS for induction of synthetic lethality in tumor cells producing 2HG: qHTS for the HT-1080-IDH1KD cell line; HT-1080 IDH1 knockdown viability, ATP luminescence, 48 h; Potency, µM (titrated, usually from 46.1 µM), for inactives: at the top dose activity, negative = toxicity, usual class: cytotoxic; 360,000 compounds, 2% hits; AID 686971, 2013;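 note: potency is the fitted concentration of half-maximal effect; 0% = DMSO wells and -100% = cell-free medium wells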
#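 In this qHTS, HT-1080 cells depleted of IDH1 are exposed for 48 h at 37 °C to compound titrations. Toxicity is scored from CellTiter-Glo luminescence, with DMSO as full viability and medium alone as none.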
# IL-1B inflam inh – qHTS for Inhibitors of Inflammasome Signaling: IL-1-beta AlphaLISA Primary Screen; THP-1 LPS/ATP IL-1B secretion, AlphaLISA, 16 h; active compounds read low; activity change, % at 57.5 µM; 360,000 compounds, 4.7% hits; in the data active = activity change below about -50%; inconclusive = mostly about -30% to -49%
#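 THP-1 cells pretreated 1 hr with compounds (up to 57.5 uM final), then stimulated with LPS (250 ng/mL final) plus ATP (1.25 mM final); secreted IL-1B measured by AlphaLISA after 16 hr, decreased signal indicating inhibition.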
# ALOX12 inh – Primary qHTS assay for inhibitors of human arachidonate 12S-lipoxygenase (ALOX12): Round 2; purified 12hLO, xylenol orange hydroperoxide absorbance; 580,000 compounds, 1.1% hits; Potency, µM (series often up to 108 µM), for inactives: top-dose activity change, negative = inhibition, usual class: inhibitors; note: potency is the fitted concentration of half-maximal effect
# Target sequence (P18054 whole entry, looked up): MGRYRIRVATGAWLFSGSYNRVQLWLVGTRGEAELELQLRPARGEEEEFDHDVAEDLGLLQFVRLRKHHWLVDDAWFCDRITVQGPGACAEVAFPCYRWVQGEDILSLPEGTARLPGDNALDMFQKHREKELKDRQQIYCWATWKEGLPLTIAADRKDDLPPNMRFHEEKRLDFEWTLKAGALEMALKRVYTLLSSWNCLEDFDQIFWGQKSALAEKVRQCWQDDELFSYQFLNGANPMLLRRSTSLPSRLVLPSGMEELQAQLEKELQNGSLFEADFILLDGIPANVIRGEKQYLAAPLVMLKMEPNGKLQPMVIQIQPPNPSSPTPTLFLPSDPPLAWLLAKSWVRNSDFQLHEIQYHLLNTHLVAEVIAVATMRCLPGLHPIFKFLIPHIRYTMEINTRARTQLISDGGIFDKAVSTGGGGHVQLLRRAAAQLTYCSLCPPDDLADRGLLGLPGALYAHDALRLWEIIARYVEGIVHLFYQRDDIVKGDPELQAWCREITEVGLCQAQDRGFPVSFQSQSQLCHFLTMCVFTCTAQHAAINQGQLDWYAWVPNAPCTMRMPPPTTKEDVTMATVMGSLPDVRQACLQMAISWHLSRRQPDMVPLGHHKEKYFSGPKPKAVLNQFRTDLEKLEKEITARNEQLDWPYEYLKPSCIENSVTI
#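 Purified human 12hLO (150 nM final) in 25 mM Hepes, 0.01% Triton X-100, pH 7.0 was preincubated 15 min at room temperature with compound. Then 40 uM arachidonic acid was added, 30 min. Hydroperoxide was read by Fe-XO absorbance ratio 573/405 nm.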
# HT1080-NT tox – qHTS for induction of synthetic lethality in tumor cells producing 2HG: qHTS for the HT-1080-NT fibrosarcoma cell line. HT-1080-NT fibrosarcoma viability, CellTiter-Glo ATP luminescence, 48 h. Potency, µM (top dose mostly 46.1 µM), without a hit: top-dose activity, negative = less viability, usual class: cytotoxic. 360,000 compounds, 1.6% hits. AID 686970, 2013;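 note: NT is the 2HG producing partner of a matched IDH1 knockdown line; potency is the fitted concentration of half-maximal effect; 0% = DMSO-treated cells and -100% = media-only wells without cells; nearly all actives have a fitted effect of over 55% in size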
#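 HT-1080-NT fibrosarcoma cells (2HG-overproducing), 750 cells/well in RPMI with 5% FBS, dosed after 2 h and incubated 48 h at 37C. CellTiter-Glo luminescence normalized to DMSO and no-cell wells; concentration-response curves fitted and classed.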
# DT40 TDP1 CPT – qHTS for Inhibitors of human tyrosyl-DNA phosphodiesterase 1 (TDP1): qHTS in cells in presence of CPT; chicken DT40 Tdp1-/-;hTDP1 cells + 20 nM CPT, ATP luminescence, 48 h; Potency, µM (highest dose often 46.2 µM), for the others: top-dose activity change, negative = growth inhibition, hits mostly inhibitors; 420,000 compounds, 12% hits; note: potency is the fitted concentration of half-maximal effect; nearly all actives have a fitted effect of over 55% in size
#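 Chicken DT40 Tdp1-/- cells stably complemented with human TDP1 were seeded at 400 cells/well in medium containing 20 nM camptothecin, exposed to pin-transferred compounds, and grown at 37 °C for at least 48 hr. Viability was read as ATP luminescence.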
# Active calls of the source: *; i = inactive; ? = inconclusive; nt = no result given; [ ] = remark or other dose. Unless noted, calls come from the whole dose curve; as a rule, active = well fitted curve in the direction sought with a large enough effect; inconclusive = small, poorly fitted or top-dose-only effect, or another doubt; inactive = no such curve, though single readings can be large; an effect the other way counts as inactive or inconclusive. Unless noted, % is set by controls: 0 for no effect and ±100 for the full control effect.
SMILES,DT40 TDP1 no CPT,HT1080 IDH1KD tx,IL-1B inflam inh,ALOX12 inh,HT1080-NT tox,DT40 TDP1 CPT
O=C(c1ccc(Cl)c(S(=O)(=O)NCc2ccco2)c1)N1CCN(c2ccc(F)cc2)CC1,23µM*,-17%,-2,-5%,-15%,16µM*
CC(C)(C)n1nnnc1C(c1ccc(Cl)cc1)N(Cc1cccnc1)Cc1ccco1 (centres undefined),-25%,?,-24,-5%,?,18µM*
Cc1cccc(NC(=O)CN2CCN(C(=O)CNC(=O)c3ccc(-c4ccccc4)cc3)CC2)c1C,2.3µM*,10µM*,38,-25%,?,4.6µM*
Cc1cccc(NC(=O)CSc2nnc(-c3ccco3)c(-c3ccco3)n2)c1,18µM*,-8%,-94*,?,-5%,?
CCOC(=O)c1oc2nc(CC(C)C)c3c(c2c1N)CCC3,15µM*,14%,?,?,18%,?
O=C(N1CCN(c2ccccn2)CC1)C1(c2ccc(Cl)cc2)CCOCC1,nt,nt,nt,0%[6.33 µM],nt,nt
COc1ccc2[nH]c(C(=O)c3ccccc3)cc2c1,0.15µM*,nt,nt,2%,nt,0.13µM*
COc1ccccc1NC(=O)Nc1ccc(-n2ccc(C(F)(F)F)n2)cc1,26µM*,-23%,-71*,?,-27%,?
COc1cccc(C(=O)N(Cc2ccccc2)Cc2cc3cc4c(cc3[nH]c2=O)OCCO4)c1,21µM*,?,-11,6%,?,13µM*
COc1cc(C2Nc3cccc4cccc(c34)N2)ccc1OC(C)=O,16µM*,12%,0,nt,-5%,16µM*
O=C(c1ccoc1)N1C[C@H]2OC(=O)N(CCCN3CCOCC3)[C@H]2C1,nt,nt,nt,-1%,nt,nt
Cc1ccccc1NC(=O)c1cccc(C(F)(F)F)c1,-23%,11%,-3,-13%,12%,-28%
COc1ccc2oc(=O)c(-c3cn4cccc(C)c4n3)cc2c1,nt,nt,nt,-10%,nt,nt
CCOc1ccc(N2C(=O)c3ccccc3NC2(CC)CC)cc1,nt,nt,nt,17%,nt,nt
COc1ccc(/C=C/C(=O)c2cc(F)ccc2OC(=O)c2ccccc2)cc1OC,0.41µM*,1.6µM*,?,13%,?,0.41µM*
O=C(Oc1ccccc1)N1CCC2(CC1)CCN(c1cccc(-c3ccccc3)c1)CC2,?,nt,nt,-15%[57.4 µM],nt,?
COc1ccc(-c2cc(C(=O)NCCN3CCOCC3)c3ccccc3n2)cc1,?,-18%,-12,0%,-3%,-24%
CC(NC(=O)c1cccc2c1CCN2C(=O)Nc1ccc(F)cc1)c1ccccn1 (centres undefined),nt,nt,nt,68%,nt,nt
COc1ccccc1CN1C(=O)C(=O)c2cccc(C)c21,6.5µM*,nt,nt,6%,nt,13µM*
CCCCNc1c(-c2cccc(-c3ccc(OC)cc3)c2)nc2cc(C)ccn12,18µM*,?,-71*,?,?,16µM*
COc1cccc(/C=C/c2nc(C#N)c(NCCCn3ccnc3)o2)c1,nt,nt,nt,44%,nt,nt
Cc1ccc(-c2csc(NC(=O)c3cc4cnn(C(C)C)c4nc3C)n2)cc1,nt,nt,nt,4%,nt,nt
NSc1nc(N)c2nc(-c3ccccc3)c(-c3ccccc3)nc2n1,26µM*,-5%,-51*,?,-7%,?
O=C(c1ccc2cc[nH]c2c1)N1CCN(S(=O)(=O)c2cccc3nonc23)CC1,nt,nt,nt,-22%,nt,nt
COc1cc(/C=C2/C(=N)N3C=CSC3=NC2=O)ccc1OCCCOc1ccccc1C,?,?,8,9%,-11%,?
SMILES,DT40 TDP1 no CPT,HT1080 IDH1KD tx,IL-1B inflam inh,ALOX12 inh,HT1080-NT tox,DT40 TDP1 CPT
S=C1NC[C@H](CC2CCCCC2)N1CCCCC1CCCCC1,?,12%,4,-125%,12%,16µM*
CCOc1ccc(C(=O)N2CCC3(CC2)CC(O)CCO3)cc1 (centres undefined),nt,nt,nt,45%,nt,nt
O=C(O)c1cc(O)c2c(c1)[C@@H]([C@H]1c3cc(C(=O)O)cc(O)c3C(=O)c3c(O[C@@H]4O[C@H](CO)[C@@H](O)[C@H](O)[C@H]4O)cccc31)c1cccc(OC3O[C@H](CO)[C@@H](O)[C@H](O)[C@H]3O)c1C2=O (some centres undefined),?,-21%,-3,50µM*,-23%,?
COc1ccc(Sc2ccc(NC(=O)c3ccccc3Cl)cc2C#N)cc1,13µM*,?,-11,85%,?,?
COc1ccc(-c2cn3c(n2)sc2cc(C(=O)NC4CCCCC4)ccc23)cc1,-24%,nt,nt,?,nt,?
Cc1oc2c(O)c(O)ccc2c(=O)c1-c1ccc(Cl)cc1,?,-18%,22,5.6µM*,-9%,12%
O=C(C[C@@H]1C/C=C\C[C@H](NC(=O)OCC2c3ccccc3-c3ccccc32)C(=O)OC[C@H]2CCCN2C1=O)N[C@H](CO)Cc1ccccc1,5.2µM*,-10%,-16,?,-12%,4.6µM*
COc1ccc(NC(=O)c2cccc(OC(F)F)c2)cc1Cl,-25%,10%,-19,-42%,9%,-3%
Cc1ccc(SCC(=O)Nc2ccc3oc(-c4ccc(F)cc4)nc3c2)cc1,?,nt,nt,-11%,nt,?
Cc1c(CN2C[C@@H](CN(C)CCO)[C@@H](CO)C2)[nH]c2c(Cl)cccc12,nt,nt,nt,45%,nt,nt
CCOC(=O)c1sc(NC(=O)c2ccc3nc[nH]c3c2)nc1C,8.2µM*,?,-9,10%,1%,?
CCN(CC)CC(=O)Nc1sc(C)cc1C(=O)c1ccccc1,?,-17%,-23,27%,-9%,?
Cc1c(C(=O)O)cccc1-c1ccc(/C=N/Nc2ccc(Br)cc2)o1,-25%,?,5,45µM*,-23%,-4%
O=C(c1ccc(Cl)cc1Cl)N(CCS(=O)(=O)N1CCCCC1)Cc1cccnc1,nt,nt,nt,0.5µM*,nt,nt
COc1ccccc1C(=O)N1CCc2nn(Cc3ccccc3)c(=O)n2CC1,nt,nt,nt,32%,nt,nt

# Bioassay records: PubChem, National Center for Advancing Translational Sciences (NCATS)
